This is an account of results in PubChem BioAssay (EPA / NIEHS).

Records with an inconclusive call do not appear. Calls of active or inactive are those of the source. How the source made its calls: active means hit-call score of the fitted dose curve at least 0.9, where 1 is the maximum; inconclusive means response in the unintended direction; inactive means score below 0.9.

The assay in a line: CLD_ACTIN_48hr: CellzDirect (CLD) Gene Expression Assay for Baseline Control (Actin) at 48 hours (AID 2283702). The method, then:
CLD_48hr is a cell-based, multiplexed-readout assay that uses hepatocyte, a human liver primary cell, with measurements taken at 48 hours after chemical dosing in a 96-well plate.CLD_ACTIN_48hr is one of 16 assay component(s) measured or calculated from the CLD_48hr assay. It is designed to make measurements of mRNA induction, a form of inducible reporter, as detected with chemiluminescence signals by Quantitative Nuclease Protection Assay (qNPA) technology.Data from the assay component CLD_ACTIN_48hr was analyzed at the endpoint, CLD_ACTIN_48hr, in the positive analysis fitting direction relative to DMSO as the negative control and baseline of activity. Using a type of inducible reporter, gain-of-signal activity can be used to understand changes in the reporter gene as they relate to the gene ACTA1. Furthermore, this assay endpoint can be referred to as a secondary readout, because this assay has produced multiple assay endpoints where this one serves a background control function. To generalize the intended target to other relatable targets, this assay endpoint is annotated to the background measurement intended target family, where subfamily is baseline control.
Human hepatocyte cultures were treated daily for two consecutive days with fresh dosing solutions containing appropriate concentrations of the 320 ToxCast chemicals (chemical identities were blinded to CellzDirect and other ToxCast collaborators), vehicle control (0.2% DMSO), and positive control inducers as summarized in Table 1. Due to the large number of treatment groups and chemicals examined, the ToxCast chemicals were divided into two groups (spanning two independent cultures of hepatocytes from separate donor preparations (Hu778: ToxCast plates 1 and 2; Hu776: ToxCast plates 3 and 4). Each preparation of human hepatocyte cultures was treated with respective vehicle control, medium only control, set of six positive controls/reference chemicals for the five hepatic receptor pathways, and a subset of eight of the ToxCast chemicals (indoxacarb, pyrithiobac-sodium, norflurazon, cyhalofop-butyl, methomyl, thiram, acetochlor, and propiconazole). These replicate data, coupled with internal replicates designed within the blinded ToxCast chemical library, provided additional data to evaluate interindividual differences between hepatocyte preparations and their potential impact on chemical profiles.Cell morphology and integrity were evaluated using phase-contrast microscopy as an indicator of hepatocyte cell health (Tyson & Green, 1987). Cultures for each treatment group (i.e., media, vehicle [0.2% DMSO], positive control inducers [multiple concentrations], and the ToxCast chemicals [multiple concentrations]) were observed and cell morphology was assessed relative to vehicle control cultures at each harvest time point (0, 6, 24, or 48 h). […] Images were evaluated at the conclusion of the study to assess changes in cell integrity and account for the effects of chemical exposure on uncharacteristic changes in concentration-dependent gene expression profiles. The results from these determinations of apparent cytotoxicity were annotated (yes/no) alongside the corresponding qNPA data for reference.At the conclusion of each treatment period, hepatocyte cultures (96-well) were washed with 1 volume of HBSS, lysed by addition of 25 ul ArrayPlate lysis buffer (HTG, Tucson, AZ), and 70 ul/well of Denaturation Oil, denatured by incubation at 95C for 10 min, and frozen at approximately -70C until analysis by nuclease protection assay (qNPA) (Roberts et al., 2007). For qNPA analysis, cell lysates were thawed at 50C for approximately 30 min, qNPA probes were added, and samples were incubated at 95C for 10 min to begin the detection process by denaturing the target RNA, dissociating the duplexes and secondary structure hybridization. At the conclusion of the hybridization period, S1 nuclease reagent was added to each sample to digest all nonprotected nucleotides at 50C for 60-90 min. […]
As to `COP(=O)(OC)C(O)C(Cl)(Cl)Cl` (configuration not stated), the compound was classed as inactive.
On to `CC(C)=CC1C(C(=O)OCN2C(=O)C3=C(CCCC3)C2=O)C1(C)C` (configuration not stated), for which the outcome was inactive.
As to `N#CSCSC#N`, the outcome was inactive.
The result for `CSC1=N[C@@](C)(c2ccccc2)C(=O)N1Nc1ccccc1` reads “inactive”.
The value for `CC(C)N(C(=O)SCC(Cl)=C(Cl)Cl)C(C)C` was “inactive”; that for `C=C(C)[C@H]1Cc2c(ccc3c2O[C@@H]2COc4cc(OC)c(OC)cc4[C@@H]2C3=O)O1` was “inactive”; that for `CNC(=O)ON=C(SC)C(=O)N(C)C` was “inactive”.
The result for `CC(=NC#N)N(C)Cc1ccc(Cl)nc1` reads “inactive”; that for `CCc1cccc(CC)c1N(COC)C(=O)CCl`, “inactive”.
In the case of `CON=C(C(=O)OC)c1ccccc1CON=C(C)c1cccc(C(F)(F)F)c1`, the call was inactive.
The value for `CCCOc1nn(C(=O)NS(=O)(=O)c2ccccc2C(=O)OC)c(=O)n1C` was “inactive”; that for `CCC(CC)Nc1c([N+](=O)[O-])cc(C)c(C)c1[N+](=O)[O-]` was “inactive”; that for `COc1cc(OC)nc(Sc2cccc(Cl)c2C(=O)O)n1` was “inactive”.
The result for `CN1COCN(Cc2cnc(Cl)s2)C1=N[N+](=O)[O-]` reads “inactive”; that for `C[Si](Cn1cncn1)(c1ccc(F)cc1)c1ccc(F)cc1`, “inactive”; that for `COP(=O)(OC)SCn1c(=O)oc2cc(Cl)cnc21`, “inactive”.
The value for `COc1ccc(C(=CC(=O)N2CCOCC2)c2ccc(Cl)cc2)cc1OC` was “inactive”; that for `CC[C@H](C)[C@H]1O[C@]2(C=C[C@@H]1C)C[C@@H]1C[C@@H](C/C=C(\C)[C@@H](O[C@H]3C[C@H](OC)[C@@H](O[C@H]4C[C@H](OC)[C@@H](NC)[C@H](C)O4)[C@H](C)O3)[C@@H](C)/C=C/C=C3\CO[C@@H]4[C@H](O)C(C)=C[C@@H](C(=O)O1)[C@]34O)O2` was “inactive”; that for `S=C1NCCN1` was “inactive”.
Take `CCCCOC(=O)[C@@H](C)Oc1ccc(Oc2ccc(C#N)cc2F)cc1`: the call was inactive.
Take `CC(Oc1cccc(Cl)c1)C(=O)O` (configuration not stated): the compound was called inactive.
The value for `CNC(=O)Oc1cccc2c1OC(C)(C)O2` was “inactive”; that for `C[N+]1(C)CCCCC1` was “inactive”.
The value for `O=c1ccc(=O)[nH][nH]1` was “inactive”.
The value for `CC1(C(=O)Nc2ccc(O)c(Cl)c2Cl)CCCCC1` was “inactive”; that for `CCc1cnc(C2=NC(C)(C(C)C)C(=O)N2)c(C(=O)O)c1` (configuration not stated) was “inactive”.
Turning to `CC1=NNC(=O)N(/N=C/c2cccnc2)C1`, the call was inactive.
For the compound `COP(=O)(OC)OC(Br)C(Cl)(Cl)Br` (configuration not stated), the result was inactive.
The value for `CNC(=O)ON=C(C)SC` was “inactive”; that for `CCCOCC(=Nc1ccc(Cl)cc1C(F)(F)F)n1ccnc1` was “inactive”; that for `Cc1nn(-c2cc(NS(C)(=O)=O)c(Cl)cc2Cl)c(=O)n1C(F)F` was “inactive”.
The result for `Nc1nc(N)nc(NC2CC2)n1` reads “inactive”.
